# Laboratory results from PubChem BioAssay (EPA / NIEHS).
# Inconclusive results are not listed. Activity calls are given as the source filed them. Rule for the calls: active = hit-call score of the fitted dose curve at least 0.9, where 1 is the maximum; inconclusive = response in the unintended direction; inactive = score below 0.9.
# Columns and labels:
# [1] = target: Luciferin 4-monooxygenase (Photinus pyralis) (UniProt P08659); assay: CCTE_Simmons_QuantiLum_inhib_2: CCTE's Firefly Luciferase Inhibition Assay, Simmons Lab (AID 2283767);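 for AC50: potency for inhibitors that lower luciferase luminescence relative to DMSO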
# Outline: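 Luminescence loss relative to DMSO vehicle defines inhibition; detection reagent containing 150 uM D-luciferin and 147 uM dATP (final, pH 7.8) is injected immediately before each read. Enzyme is preincubated with an 8-point titration (5 nM–87.5 uM final) for 30 min at 37C.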
# [2] = ArunA_Migration_hNP: ArunA Biomedical's Oris Neuroprogenitor (hNP) Cell Migration Assay (AID 2283754)
# Outline: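 Human H9-derived hNP1 neuroprogenitors on Matrigel with LIF/bFGF, plated around seeding stoppers for 16 h at 37C; stoppers removed at start of 72 h chemical exposure. Calcein-AM staining, fluorescence 494/517 nm in detection zone; loss-of-signal vs DMSO; cytochalasin D control.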
# [3] = ArunA_Migration_hNC: ArunA Biomedical's Oris Neural Crest (hNC) Cell Migration Assay (AID 2283755)
# Outline: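 Human H9-derived neural crest stem cells, 60,000/well on Matrigel, 16 h at 37C, then 72 h chemical exposure after seeding-stopper removal. Migration into detection zone read as calcein-AM fluorescence (ex494/em517), relative to DMSO.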
# [4] = ArunA_NOG_NucleusCount: ArunA Biomedical's Neurite Outgrowth (NOG) Assay for Nucleus Count (AID 2283756)
# Outline: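 Human H9-derived differentiated neurons were exposed for 48 h right after seeding. Hoechst-stained nuclei gated by size and intensity were counted by automated high-content imaging as viable neurons. Loss of signal vs DMSO.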
# [5] = ArunA_NOG_NeuritesPerNeuron: ArunA Biomedical's Neurite Outgrowth (NOG) Assay for Neurites Per Neuron (AID 2283758)
# Procedure: (§1) ArunA_NOG (Neurite Outgrowth) is a cell-based, image-based assay that uses human H9-derived embryonic differentiated neurons (hNN). Measurements were taken 48 hours after chemical dosing in a 96-well plate.ArunA_NOG_NeuritesPerNeuron is an assay component measured from the ArunA_NOG assay. It is designed to make measurements of neurite outgrowth related to number of neurites per neuron, using a form of morphology reporter, as detected with fluorescence intensity signals by HCS Fluorescent Imaging technology. Data from the assay component ArunA_NOG_NeuritesPerNeuron was analyzed at the endpoint, ArunA_NOG_NeuritesPerNeuron, in the positive analysis fitting direction relative to DMSO as the negative control and baseline of activity. […]
# Chemical treatment: Differentiated hNN cells were seeded and immediately exposed to test medium for 48 h. Following chemical exposure, cell bodies were stained with Hoechst 33,258 to quantitate viable neuron count and neurites were labeled with bIII-tubulin/DyLight1 488. High content imaging assessed the neurite outgrowth endpoints: neurite total length per neuron (um), neurite count per neuron, and branch points per neurite using the methods described in (Harrill et al 2010). […] Fixed integration times for image acquisition in each channel were determined by manual sampling of control-treated wells across multiple plates. […]
# [6] = ArunA_NOG_BranchPointsPerNeurite: ArunA Biomedical's Neurite Outgrowth (NOG) Assay for Branch Points Per Neurite (AID 2283759)
# Outline: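 Automated image analysis traced neurites (processes >10 um) from valid cell bodies after Hoechst and βIII-tubulin staining. hNN cells from H9 embryonic stem cells, 48 h exposure. Fitted bidirectionally against DMSO.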
# [7] = ArunA_NOG_NeuriteLength: ArunA Biomedical's Neurite Outgrowth (NOG) Assay for Neurite Length (AID 2283757)
# Procedure: as §1, with “plate.ArunA_NOG_NeuriteLength” for “plate.ArunA_NOG_NeuritesPerNeuron”, “neurite length,” for “number of neurites per neuron,”, “ArunA_NOG_NeuriteLength” for “ArunA_NOG_NeuritesPerNeuron”, “ArunA_NOG_NeuriteLength,” for “ArunA_NOG_NeuritesPerNeuron,”
# Chemical treatment: Differentiated hNN cells were seeded and immediately exposed to test medium for 48 h. Following chemical exposure, cell bodies were stained with Hoechst 33,258 to quantitate viable neuron count and neurites were labeled with bIII-tubulin/DyLight1 488. High content imaging assessed the neurite outgrowth endpoints: neurite total length per neuron (um), neurite count per neuron, and branch points per neurite using the methods described in (Harrill et al 2010). […] Plates were then loaded into a Cellomics ArrayScan VTI HCS reader high-content imaging system (ThermoFisher Scientific, Waltham, MA) for automated image acquisition and morphometric analyses. […]
# [8] = ArunA_CellTiter_hNP: Viability Assessment in the ArunA Biomedical's Oris Neural Crest (hNC) Cell Migration Assay (AID 2283753)
# Outline: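 H9-derived hNP1 neuroprogenitors, 60,000/well on Matrigel, cultured 16 h, then 72 h chemical exposure in test medium. Cell titer via CellTiter Aqueous One; positive-direction fit vs DMSO.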
# [9] = system: chicken Androgen Receptor (AR), gene 422165; assay: ATG_chAR_XSP1: Attagene TRANS-FACTORIAL Multi-Species (XSP1) HepG2 Assay for chicken Androgen Receptor (AR) (AID 2283768)
# Outline: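 HepG2 cells transiently transfected with multiplexed GAL4-UAS reporter units expressing chimeric chicken AR-Gal4; 3 nM 6-alpha-fluorotestosterone for partial AR stimulation; 24 h after dosing, reporter mRNA by RT-PCR and capillary electrophoresis, gain-of-signal versus DMSO.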
# [10] = system: zebrafish Androgen Receptor (AR), gene 100005148; assay: ATG_zfAR_XSP1: Attagene TRANS-FACTORIAL Multi-Species (XSP1) HepG2 Assay for zebrafish Androgen Receptor (AR) (AID 2283771)
# Outline: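 HepG2 cells were transiently transfected with a zebrafish AR-GAL4 reporter system and partially stimulated with 3 nM 6-alpha-fluorotestosterone. Reporter mRNA was measured after 24 h dosing by RT-PCR with capillary electrophoresis, and gain-of-signal was fitted relative to DMSO.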
# Chain of Luciferin 4-monooxygenase (Photinus pyralis) (P08659 whole entry, looked up): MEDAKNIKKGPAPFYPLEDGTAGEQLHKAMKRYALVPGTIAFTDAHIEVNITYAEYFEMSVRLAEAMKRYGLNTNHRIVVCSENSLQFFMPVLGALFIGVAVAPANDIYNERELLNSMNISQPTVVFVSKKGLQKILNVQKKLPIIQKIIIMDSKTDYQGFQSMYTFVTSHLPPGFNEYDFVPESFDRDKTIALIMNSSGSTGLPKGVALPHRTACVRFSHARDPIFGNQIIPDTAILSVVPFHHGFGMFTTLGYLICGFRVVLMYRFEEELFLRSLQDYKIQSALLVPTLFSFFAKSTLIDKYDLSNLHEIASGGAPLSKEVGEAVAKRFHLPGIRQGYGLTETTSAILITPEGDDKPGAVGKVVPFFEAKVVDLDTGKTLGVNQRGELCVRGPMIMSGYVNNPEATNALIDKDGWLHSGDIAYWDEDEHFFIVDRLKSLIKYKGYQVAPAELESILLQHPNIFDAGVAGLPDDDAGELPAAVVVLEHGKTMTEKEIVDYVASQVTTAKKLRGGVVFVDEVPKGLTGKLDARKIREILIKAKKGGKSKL
smiles,measurement,setting,value
CCC(C)(C)c1ccc(O)cc1,outcome,[1],inactive
Nc1ccc2ccccc2c1,AC50,[1],53.8 µM (active)
Cc1ccc(N)cc1N,outcome,[2],inactive
same,AC50,[3],55.6 µM (active)
same,outcome,[4],inactive
same,outcome,[5],inactive
same,outcome,[6],inactive
same,AC50,[1],21.6 µM (active)
CCCCCCCc1ccc(O)cc1,AC50,[1],43.6 µM (active)
CCCCN(CC)C(=O)SCCC,outcome,[1],inactive
CC(C)(C)c1ccc(O)cc1,outcome,[1],inactive
O=C(O)C1C(C(=O)O)C2(Cl)C(Cl)=C(Cl)C1(Cl)C2(Cl)Cl (stereo not drawn),outcome,[2],inactive
same,outcome,[3],inactive
same,outcome,[7],inactive
same,outcome,[5],inactive
same,outcome,[6],inactive
CCCCc1ccc(O)cc1,outcome,[1],inactive
CCOP(=S)(OCC)SCSCC,outcome,[1],inactive
Nc1cc2c3c(c1)C(c1ccccc1)=N[C@@H](NC(=O)c1cccnc1)C(=O)N3CC2,outcome,[1],inactive
O=c1ssc(Cl)c1Cl,AC50,[1],18 µM (active)
O=S1(=O)OCC2C(CO1)C1(Cl)C(Cl)=C(Cl)C2(Cl)C1(Cl)Cl (stereo not drawn),AC50,[1],31.9 µM (active)
CCCCC(CC)COP(=O)(Oc1ccccc1)Oc1ccccc1 (stereo not drawn),outcome,[8],inactive
same,outcome,[2],inactive
same,outcome,[3],inactive
same,outcome,[4],inactive
CCOP(=S)(Oc1ccc([N+](=O)[O-])cc1)c1ccccc1 (stereo not drawn),outcome,[1],inactive
c1ccc(OP(Oc2ccccc2)Oc2ccccc2)cc1,outcome,[1],inactive
c1ccc2c(c1)Nc1ccccc1S2,outcome,[1],inactive
Cc1cccc(N)c1,outcome,[1],inactive
O=S(=O)(c1ccc(O)cc1)c1ccc(O)cc1,outcome,[1],inactive
Nc1ccc(Cl)cc1,outcome,[1],inactive
O=P(Oc1ccccc1)(Oc1ccccc1)Oc1ccccc1,outcome,[8],inactive
same,outcome,[2],inactive
same,outcome,[4],inactive
same,outcome,[9],inactive
same,outcome,[10],inactive
[N-]=[N+]=[N-],outcome,[1],inactive
CCC1(c2ccccc2)C(=O)N=C(O)NC1=O (stereo not drawn),outcome,[1],inactive
